Compound activity (PubChem BioAssay)
Platelet DG rel – platelet dense granule release activity; human platelet-rich plasma, SFLLRN dense granule ATP release, luminescence; 300,000 compounds, 0.22% hits; inhibition, %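 (compounds screened at 7.5 µM in platelet-rich plasma)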;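 active = mean replicate score, as percent of positive control, at or above 50; inconclusive = mean below 50 but at least one replicate at or above 50; inactive = mean and every replicate below 50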
WT yeast gro inh – growth inhibition of WT yeast, mitochondrial fusion screen. mitochondrial fusion phenotypic screen, WT strain. inhibition, % at 10 µM. 190,000 compounds, 2.1% hits. AID 1362; in the data active = inhibition above about 58%; tested in S. cerevisiae
Rtt109 Vps75 – inhibitors of Candida albicans Rtt109/Vps75 histone acetyltransferase | Q5AAJ8 | purified Rtt109/Vps75, ThioGlo CoA-SH fluorescence, 4 h | inhibition, % at 34.9 µM | 330,000 compounds, 0.16% hits;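 active = inhibition of at least 50% in every replicate; inconclusive = best replicate reaches 50% inhibition but some replicates fall short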
Target sequence (Q5AAJ8 whole entry, looked up): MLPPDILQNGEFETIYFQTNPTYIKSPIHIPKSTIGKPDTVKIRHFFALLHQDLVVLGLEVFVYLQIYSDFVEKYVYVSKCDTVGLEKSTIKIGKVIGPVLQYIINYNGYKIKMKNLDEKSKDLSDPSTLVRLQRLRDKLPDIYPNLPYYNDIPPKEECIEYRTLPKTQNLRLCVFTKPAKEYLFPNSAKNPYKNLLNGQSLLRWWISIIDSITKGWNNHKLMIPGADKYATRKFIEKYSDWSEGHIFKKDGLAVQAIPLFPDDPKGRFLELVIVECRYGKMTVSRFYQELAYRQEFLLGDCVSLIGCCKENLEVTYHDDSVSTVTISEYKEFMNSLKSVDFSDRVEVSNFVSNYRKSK
PHOSPHO1 inh – PHOSPHO1 (human) inhibition. Q8TCT1. recombinant PHOSPHO1, absorbance phosphatase assay. inhibition, % at 13.3 µM. 290,000 compounds, 1.1% hits. AID 1565; in the data active = inhibition above about 60%
SKKanGAS inh – blocks kanamycin growth of S. pyogenes SKKanGAS strain; BacTiter-Glo, 6 h; inhibition, % at 7.5 µM; 300,000 compounds, 1.3% hits; AID 1662;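 active = mean replicate score, as percent of positive control median, at least 50; inconclusive = mean below 50 but one replicate at or above 50; inactive = mean and every replicate below 50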;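 note: strain carries kanamycin resistance gene driven by streptokinase promoter and grows in 40 µg/ml kanamycin; loss of luminescence reflects streptokinase promoter inhibition or plain growth inhibition; 0% = median of DMSO wells and 100% = positive control at its reference dose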
TPT1 inhibitor – blocks Candida albicans tRNA 2'-phosphotransferase | recombinant caTPT1, FP RNA substrate dephosphorylation | inhibition, % at 5 µM | 300,000 compounds, 0.81% hits;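 active = inhibition above the mean of all tested compounds plus 3 SD, set per screening campaign, cut at about 24% in these data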;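 note: plate controls were DMSO alone for no effect and ferristatin control at 100 nM for full effect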
TPT1 inh confirm – TPT1 (C. albicans) inhibition, confirmation | inhibition, % at 5 µM | recombinant caTPT1, fluorescence polarization, RNase T1 coupled | 2,400 compounds, 74% hits | shares compounds with TPT1 inhibitor | AID 2149;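 active = inhibition above the primary screen limit, the mean inhibition of all tested compounds plus 3 SD, cut at about 25% in these data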
RNase T1 inh – counter-screen for TPT1 inhibitors: inhibitors of Aspergillus oryzae RNase T1; inhibition, % at 5 µM; 2,400 compounds, 83% hits; shares compounds with TPT1 inhibitor; RNase T1 cleavage, fluorescence polarization, 1536-well; AID 2153;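 active = inhibition above the solvent-only control well mean plus 3 SD, limit set per screening run, cut at about 23% in these data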;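 note: plate controls were DMSO wells with enzyme for no effect and wells without RNase T1 for full effect; inhibitors block cleavage so intact labeled substrate keeps polarization high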
Target sequence (P00651 whole entry, looked up): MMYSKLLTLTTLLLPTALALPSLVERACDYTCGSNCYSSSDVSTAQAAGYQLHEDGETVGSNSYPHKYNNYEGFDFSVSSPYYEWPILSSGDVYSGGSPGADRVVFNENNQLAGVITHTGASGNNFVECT
The depositor's hits bear a star; ? = inconclusive; . = no result given; + = active, no number. In the library only some 3.9% were active in any assay of this set; here they are far more common.

SMILES	Platelet DG rel	WT yeast gro inh	Rtt109 Vps75	PHOSPHO1 inh	SKKanGAS inh	TPT1 inhibitor	TPT1 inh confirm	RNase T1 inh
COc1ccc(N2CCN(C(=O)c3ccc4c(c3)NC(=O)C(CSCc3c(F)cccc3Cl)N4)CC2)cc1 (centres undefined)	-1.3	.	.	15.9	8.9	65.5*	11.5	18.7
COc1ccc(NC(=O)Nc2c(C)noc2-c2ccccc2)cc1	-16.3	.	0.8	24.6	-2.8	41.7*	5.5	11.2
COc1cc(/C=N/NC(=O)CSc2cc(C)c(Br)cc2C)ccc1O	-0.1	24.6	15.4	12.1	24.2	-3.3	.	.
CC(=O)Nc1ccc(/C=C/c2nc(-c3ccccc3O)n[nH]2)cc1	-8.1	.	1.4	37.3	3.4	0.7	.	.
O=c1oc(-c2ccccc2)c(-c2ccccc2)c2ccccc12	.	.	5.3	.	.	.	.	.
COC(=O)c1ccccc1NC(=O)Cn1c(CCC(=O)O)ccc1-c1cccs1	4.3	-8.7	0.3	5.0	4.0	31.9*	21.2	32.2*
COc1cc(/C=C2\CC/C(=C\c3cc(OC)c(OC)c(OC)c3)C2=O)cc(OC)c1OC	-5.6	-24.3	0.8	-3.9	20.7	39.0*	48.3*	56.7*
Nc1ccc2c(c1)Cc1cc([N+](=O)[O-])ccc1-2	6.8	19.2	.	10.8	-4.7	53.3*	55.9*	64.5*
COc1ccc2c(-c3ccccc3)cc(SCC(N)=O)nc2c1	1.0	.	1.8	25.1	-5.9	34.7*	38.7*	50.4*
COc1ccc(C(=O)O)cc1S(=O)(=O)N1CCN(Cc2ccc3c(c2)OCO3)CC1	.	.	-2.1	.	.	.	.	.
CCOC(=O)c1c(NC(=S)Nc2ccc(Cl)cc2)sc2c1CCN(C)C2	.	18.0	4.7	-13.2	.	91.1*	87.8*	91.3*
COc1ccccc1COC(=O)N/C=C/c1ccco1	3.9	-10.4	-17.2	-12.3	9.9	42.1*	19.6	24.8*
CC(NC(=O)Oc1cccc2ccccc12)c1ccccc1 (centres undefined)	.	.	-0.2	.	.	.	.	.
CC1CN(C(C)C(=O)NC(c2ccccc2)c2ccccc2)CC(C)O1 (centres undefined)	-1.1	.	-6.0	23.0	0.1	-0.5	.	.
CCOc1ccc(NS(=O)(=O)c2ccc(C(=O)NCC(c3ccco3)N3CCCC3)cc2)cc1 (centres undefined)	.	.	5.0	.	.	.	.	.
Cc1cc(/C=C2\SC(=S)N(Cc3ccco3)C2=O)c(C)n1-c1cccnc1	-7.4	-17.4	-11.3	21.5	13.9	.	.	.
CCOC(=O)c1sc(/N=C/c2c(C)[nH]n(-c3ccccc3)c2=O)c(C#N)c1C	-0.1	77.3*	.	-7.4	1.3	29.9*	120.3*	123.5*
COc1ccc(C)cc1Nc1n[n+](-c2ccccc2)c(-c2cc([N+](=O)[O-])cc(OC)c2O)s1	5.8	.	-1.7	-7.3	13.0	24.2*	119.6*	120.2*
CCNc1ccc(Br)cc(C(=O)/C=C/c2c(Cl)cccc2Cl)c1=O	-3.6	11.4	10.7	-17.6	-8.7	70.3*	75.3*	84.2*
Cc1ccc(S(=O)(=O)NN2C(=O)/C(=C/c3cccn3C)SC2=S)cc1	.	51.1	.	0.1	.	56.6*	60.1*	74.2*
CC1CCN(S(=O)(=O)c2cccc(-c3cn4cc(Cl)ccc4n3)c2)CC1	0.3	6.5	5.0	9.1	0.9	-0.3	.	.
O=c1[nH]n(-c2ccccc2)c(=O)cc1Cl	.	.	0.3	.	.	.	.	.
CN(CC(=O)Nc1ccc(F)c(F)c1F)C(=O)CC1CCCCC1	.	.	6.5	.	.	.	.	.
CCN1CC(C)C(O)(c2ccccc2)CC1C (centres undefined)	-21.3	-6.5	1.4	3.2	-0.6	-1.3	.	.
Cc1ccc(S(=O)(=O)N(C)C)cc1NC(=O)C(C)N(C)CCOc1ccc(Cl)cc1 (centres undefined)	3.0	.	-5.3	-7.2	0.0	-1.4	.	.
Cn1cccc1/C=C1\SC(=S)N(Nc2ccccc2)C1=O	2.8	.	-0.1	16.2	0.9	42.0*	71.5*	86.9*
O=[N+]([O-])c1cccc(C2NCC(c3ccccc3Cl)c3c2[nH]c2ccccc32)c1 (centres undefined)	-2.8	70.0*	23.5	39.8	21.3	130.6*	10.2	13.4
CC1(C)CNc2cc(N)ccc2S1	-7.3	-6.2	0.7	11.4	-10.5	61.2*	31.9*	42.7*
CC(=O)Nc1ccc(N(CC(=O)NC2CCCCC2)C(=O)Cn2nnc(-c3ccccc3)n2)cc1	9.7	.	14.2	40.9	-1.3	-0.8	.	.
